# Test results published in the supplement of paper PMC11732987, “Enantioselective OTUD7B fragment discovery through chemoproteomics screening and high-throughput optimisation” (Communications Chemistry, 2025).
# Compound: ClCC(=O)NC1CCOc2ccc(Cl)cc12
# Test: log2 ratio of Biotin-Ahx-Ub-VS probe labelling (compound/DMSO); higher = less target engagement, active = hit call of the paper (q ≤ 0.05, log2 ratio ≤ -1)
# Details: compound concentration: 50uM; treatment time: 3 h
# How it was run: (§1)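 For activity-based profiling, 495 µg portions of HEK293T lysate in Tris/CHAPS/IGEPAL buffer with protease inhibitors were treated in triplicate with compound at 50 or 200 µM or with DMSO for 3 h. A 1 h incubation with Biotin-Ahx-Ub-VS (0.5 µM final) followed, then NeutrAvidin enrichment, LysC and trypsin digestion and diaPASEF LC-MS/MS. The compound/DMSO base-two log ratios were averaged from median-normalised label-free quantities using an unpaired t-test. Proteins needed at least 2 unique peptides to be included.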
# UniProt Q70CQ2, sequence (Q70CQ2 whole entry): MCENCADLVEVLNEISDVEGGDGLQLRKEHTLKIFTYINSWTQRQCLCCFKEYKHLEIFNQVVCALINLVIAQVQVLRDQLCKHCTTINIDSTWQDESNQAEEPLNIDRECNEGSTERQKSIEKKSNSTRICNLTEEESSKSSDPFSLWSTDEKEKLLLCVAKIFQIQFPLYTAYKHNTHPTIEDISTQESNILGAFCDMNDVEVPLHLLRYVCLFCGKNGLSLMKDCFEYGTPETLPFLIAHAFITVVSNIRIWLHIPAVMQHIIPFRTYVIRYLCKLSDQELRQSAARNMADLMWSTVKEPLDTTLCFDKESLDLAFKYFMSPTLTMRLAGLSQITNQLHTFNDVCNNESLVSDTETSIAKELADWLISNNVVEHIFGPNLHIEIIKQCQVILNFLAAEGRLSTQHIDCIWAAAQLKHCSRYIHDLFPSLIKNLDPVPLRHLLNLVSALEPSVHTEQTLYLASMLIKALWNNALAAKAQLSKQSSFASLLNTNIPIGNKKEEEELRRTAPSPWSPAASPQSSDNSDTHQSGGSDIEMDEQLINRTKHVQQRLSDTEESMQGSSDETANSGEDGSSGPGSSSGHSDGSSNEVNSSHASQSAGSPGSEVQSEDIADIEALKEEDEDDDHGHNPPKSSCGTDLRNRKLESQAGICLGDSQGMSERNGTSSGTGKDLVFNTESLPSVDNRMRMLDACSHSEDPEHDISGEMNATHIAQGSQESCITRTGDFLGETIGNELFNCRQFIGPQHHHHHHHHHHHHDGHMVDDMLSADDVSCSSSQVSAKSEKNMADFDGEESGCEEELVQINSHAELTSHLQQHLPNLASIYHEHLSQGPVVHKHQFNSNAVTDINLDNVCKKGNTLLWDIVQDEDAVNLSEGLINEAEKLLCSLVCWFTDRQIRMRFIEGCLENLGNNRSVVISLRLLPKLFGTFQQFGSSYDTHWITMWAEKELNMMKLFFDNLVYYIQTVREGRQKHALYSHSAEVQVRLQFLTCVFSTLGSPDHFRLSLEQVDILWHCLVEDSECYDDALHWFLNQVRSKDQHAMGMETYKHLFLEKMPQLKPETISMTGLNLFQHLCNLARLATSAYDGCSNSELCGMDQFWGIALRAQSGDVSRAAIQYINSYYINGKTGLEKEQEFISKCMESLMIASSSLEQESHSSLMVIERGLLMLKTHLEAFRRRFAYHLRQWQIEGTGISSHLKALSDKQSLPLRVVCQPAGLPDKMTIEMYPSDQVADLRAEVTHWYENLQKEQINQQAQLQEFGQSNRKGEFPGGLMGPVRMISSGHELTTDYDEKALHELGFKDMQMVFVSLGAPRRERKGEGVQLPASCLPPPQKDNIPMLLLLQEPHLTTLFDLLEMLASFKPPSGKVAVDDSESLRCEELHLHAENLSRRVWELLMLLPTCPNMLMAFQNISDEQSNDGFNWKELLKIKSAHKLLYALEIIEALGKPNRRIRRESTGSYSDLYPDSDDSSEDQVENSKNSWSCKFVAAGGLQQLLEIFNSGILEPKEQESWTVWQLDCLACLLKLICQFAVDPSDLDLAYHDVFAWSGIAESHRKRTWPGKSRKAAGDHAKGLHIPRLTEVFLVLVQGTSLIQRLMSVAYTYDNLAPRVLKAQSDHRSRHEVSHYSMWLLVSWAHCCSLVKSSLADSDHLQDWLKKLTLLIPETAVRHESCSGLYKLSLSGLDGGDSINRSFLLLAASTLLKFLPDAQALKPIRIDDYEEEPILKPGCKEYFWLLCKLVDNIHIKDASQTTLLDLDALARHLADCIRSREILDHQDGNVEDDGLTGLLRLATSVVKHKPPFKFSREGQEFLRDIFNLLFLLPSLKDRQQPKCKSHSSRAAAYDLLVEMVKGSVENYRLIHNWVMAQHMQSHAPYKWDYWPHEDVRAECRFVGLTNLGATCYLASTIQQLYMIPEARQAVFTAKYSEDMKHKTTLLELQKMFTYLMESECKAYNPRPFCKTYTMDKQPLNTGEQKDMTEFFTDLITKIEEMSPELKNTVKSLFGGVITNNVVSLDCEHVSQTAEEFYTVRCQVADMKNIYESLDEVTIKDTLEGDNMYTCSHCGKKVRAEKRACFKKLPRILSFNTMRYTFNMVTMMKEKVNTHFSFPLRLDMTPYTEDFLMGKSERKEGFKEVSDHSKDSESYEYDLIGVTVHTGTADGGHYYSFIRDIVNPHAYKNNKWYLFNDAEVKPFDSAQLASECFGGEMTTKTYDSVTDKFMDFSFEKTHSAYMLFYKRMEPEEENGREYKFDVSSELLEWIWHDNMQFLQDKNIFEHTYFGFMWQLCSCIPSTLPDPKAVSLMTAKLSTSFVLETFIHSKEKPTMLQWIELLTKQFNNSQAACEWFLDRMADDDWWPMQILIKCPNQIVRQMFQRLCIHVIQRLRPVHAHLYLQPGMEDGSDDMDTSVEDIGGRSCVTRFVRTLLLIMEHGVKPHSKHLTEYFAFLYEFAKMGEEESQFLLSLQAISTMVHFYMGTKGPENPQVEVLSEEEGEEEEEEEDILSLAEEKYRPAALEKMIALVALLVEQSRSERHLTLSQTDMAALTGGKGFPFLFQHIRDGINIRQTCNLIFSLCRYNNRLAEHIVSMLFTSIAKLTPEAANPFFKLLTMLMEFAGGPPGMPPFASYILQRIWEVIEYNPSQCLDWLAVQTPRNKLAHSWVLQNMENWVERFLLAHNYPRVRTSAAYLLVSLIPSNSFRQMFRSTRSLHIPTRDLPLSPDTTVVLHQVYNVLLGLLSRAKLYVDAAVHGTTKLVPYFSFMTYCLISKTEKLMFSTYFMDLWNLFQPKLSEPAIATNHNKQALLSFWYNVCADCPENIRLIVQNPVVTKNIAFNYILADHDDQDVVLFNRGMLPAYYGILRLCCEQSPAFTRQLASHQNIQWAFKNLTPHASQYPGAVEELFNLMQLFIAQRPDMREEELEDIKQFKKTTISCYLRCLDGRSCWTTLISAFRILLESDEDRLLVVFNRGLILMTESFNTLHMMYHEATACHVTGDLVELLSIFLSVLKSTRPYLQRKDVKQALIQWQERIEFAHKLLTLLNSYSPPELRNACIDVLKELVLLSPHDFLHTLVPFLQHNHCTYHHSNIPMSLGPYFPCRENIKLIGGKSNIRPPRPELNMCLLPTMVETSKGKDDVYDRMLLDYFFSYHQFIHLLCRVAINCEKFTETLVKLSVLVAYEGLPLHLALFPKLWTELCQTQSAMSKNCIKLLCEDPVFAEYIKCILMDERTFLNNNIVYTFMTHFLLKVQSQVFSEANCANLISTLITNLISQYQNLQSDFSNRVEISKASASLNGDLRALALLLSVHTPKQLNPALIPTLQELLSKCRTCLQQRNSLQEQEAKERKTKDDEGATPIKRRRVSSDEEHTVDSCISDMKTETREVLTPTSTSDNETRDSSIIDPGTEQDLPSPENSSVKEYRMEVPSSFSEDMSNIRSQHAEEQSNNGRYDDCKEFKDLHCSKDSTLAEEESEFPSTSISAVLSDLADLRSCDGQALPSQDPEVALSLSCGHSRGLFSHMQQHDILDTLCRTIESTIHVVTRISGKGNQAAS
# UniProt P62068, sequence (P62068 whole entry): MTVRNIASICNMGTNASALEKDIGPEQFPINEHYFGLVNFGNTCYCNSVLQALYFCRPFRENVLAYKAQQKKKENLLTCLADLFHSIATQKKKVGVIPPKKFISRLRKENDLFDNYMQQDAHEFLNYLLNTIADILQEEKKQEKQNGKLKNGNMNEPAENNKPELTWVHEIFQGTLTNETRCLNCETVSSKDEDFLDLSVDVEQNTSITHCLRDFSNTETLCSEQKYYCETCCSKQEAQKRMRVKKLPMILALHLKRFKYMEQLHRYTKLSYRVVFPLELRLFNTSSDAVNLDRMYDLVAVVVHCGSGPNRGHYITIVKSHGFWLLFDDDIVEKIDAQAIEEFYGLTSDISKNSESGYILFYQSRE
# UniProt Q9UHP3, sequence (Q9UHP3 whole entry): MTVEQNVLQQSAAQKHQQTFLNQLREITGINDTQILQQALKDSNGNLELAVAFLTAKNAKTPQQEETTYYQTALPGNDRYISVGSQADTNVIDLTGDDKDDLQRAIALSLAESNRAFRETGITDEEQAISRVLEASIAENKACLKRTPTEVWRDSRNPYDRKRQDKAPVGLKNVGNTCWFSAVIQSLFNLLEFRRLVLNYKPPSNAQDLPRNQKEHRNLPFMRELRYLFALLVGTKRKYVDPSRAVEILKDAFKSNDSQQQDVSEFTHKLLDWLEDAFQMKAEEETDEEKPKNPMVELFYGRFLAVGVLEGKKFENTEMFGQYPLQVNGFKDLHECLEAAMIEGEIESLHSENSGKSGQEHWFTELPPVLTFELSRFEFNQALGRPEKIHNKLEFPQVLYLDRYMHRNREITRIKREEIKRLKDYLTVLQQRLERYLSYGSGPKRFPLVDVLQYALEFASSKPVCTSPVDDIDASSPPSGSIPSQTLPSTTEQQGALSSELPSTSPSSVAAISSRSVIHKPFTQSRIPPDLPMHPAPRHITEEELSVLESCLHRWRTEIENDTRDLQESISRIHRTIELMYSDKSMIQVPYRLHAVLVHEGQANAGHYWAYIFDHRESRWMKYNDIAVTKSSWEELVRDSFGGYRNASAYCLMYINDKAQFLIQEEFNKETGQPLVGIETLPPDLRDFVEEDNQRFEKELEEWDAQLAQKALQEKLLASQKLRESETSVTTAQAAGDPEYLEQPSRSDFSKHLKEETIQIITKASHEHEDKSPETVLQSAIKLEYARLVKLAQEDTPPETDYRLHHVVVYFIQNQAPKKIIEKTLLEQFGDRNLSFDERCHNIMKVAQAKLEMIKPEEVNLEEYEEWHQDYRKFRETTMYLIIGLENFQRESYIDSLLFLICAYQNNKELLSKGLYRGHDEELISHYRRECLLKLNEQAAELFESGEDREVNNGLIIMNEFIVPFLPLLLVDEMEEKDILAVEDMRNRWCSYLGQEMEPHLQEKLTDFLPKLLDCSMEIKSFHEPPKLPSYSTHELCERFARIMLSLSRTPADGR
row,Target,log2 ratio of Biotin-Ahx-Ub-VS probe labelling
1,USP54 (UniProt Q70EL1),0.326 (inactive)
2,UniProt Q5T2D3,-0.361 (inactive)
3,USP28 (UniProt Q96RU2),-0.164 (inactive)
4,UniProt Q70EL2,-0.00989 (inactive)
5,USP22 (UniProt Q9UPT9),-0.0691 (inactive)
6,OTUD6B (UniProt Q8N6M0),-0.248 (inactive)
7,EIF3F (UniProt O00303),-0.17 (inactive)
8,USP36 (UniProt Q9P275),-0.00761 (inactive)
9,USP16 (UniProt Q9Y5T5),-0.353 (inactive)
10,UCHL5 (UniProt Q9Y5K5),-0.308 (inactive)
11,OTUD7B (UniProt Q6GQQ9),-2.75 (active)
12,USP14 (UniProt P54578),-0.397 (inactive)
13,USP7 (UniProt Q93009),-0.182 (inactive)
14,USP34 (UniProt Q70CQ2),0.178 (inactive)
15,OTUB1 (UniProt Q96FW1),-0.31 (inactive)
16,USP9X (UniProt Q93008),-0.131 (inactive)
17,COPS5 (UniProt Q92905),-0.403 (inactive)
18,USP10 (UniProt Q14694),-0.314 (inactive)
19,USP46 (UniProt P62068),-0.229 (inactive)
20,YOD1 (UniProt Q5VVQ6),-0.167 (inactive)
21,BAP1 (UniProt Q92560),-1.05 (active)
22,UniProt P51784,-0.0759 (inactive)
23,USP25 (UniProt Q9UHP3),0.221 (inactive)
24,UniProt Q9UGI0,-0.41 (inactive)

# Same assay, conditions: compound concentration: 200uM; treatment time: 3 h
row,Target,log2 ratio of Biotin-Ahx-Ub-VS probe labelling
1,USP54 (UniProt Q70EL1),0.176 (inactive)
2,UniProt Q5T2D3,-0.177 (inactive)
3,USP28 (UniProt Q96RU2),-0.586 (inactive)
4,UniProt Q70EL2,-0.0714 (inactive)
5,USP22 (UniProt Q9UPT9),-0.277 (inactive)
6,OTUD6B (UniProt Q8N6M0),-0.361 (inactive)
7,EIF3F (UniProt O00303),0.0998 (inactive)
8,USP36 (UniProt Q9P275),-0.088 (inactive)
9,USP16 (UniProt Q9Y5T5),-0.626 (inactive)
10,UCHL5 (UniProt Q9Y5K5),-0.472 (inactive)
11,OTUD7B (UniProt Q6GQQ9),-5.2 (active)
12,USP14 (UniProt P54578),-0.0189 (inactive)
13,USP7 (UniProt Q93009),-0.301 (inactive)
14,USP34 (UniProt Q70CQ2),0.0865 (inactive)
15,OTUB1 (UniProt Q96FW1),-0.319 (inactive)
16,USP9X (UniProt Q93008),-0.237 (inactive)
17,COPS5 (UniProt Q92905),-0.0328 (inactive)
18,USP10 (UniProt Q14694),-0.0917 (inactive)
19,USP46 (UniProt P62068),-0.251 (inactive)
20,YOD1 (UniProt Q5VVQ6),-0.318 (inactive)
21,BAP1 (UniProt Q92560),-2.38 (active)
22,UniProt P51784,-0.235 (inactive)
23,USP25 (UniProt Q9UHP3),0.509 (inactive)
24,UniProt Q9UGI0,-0.0672 (inactive)

# Compound: ClCC(=O)NC1CCSc2ccccc12
# Test: as above
# Details: compound concentration: 50uM; treatment time: 3 h
# How it was run: as §1
row,Target,log2 ratio of Biotin-Ahx-Ub-VS probe labelling
1,USP54 (UniProt Q70EL1),0.0467 (inactive)
2,UniProt Q5T2D3,-0.0329 (inactive)
3,USP28 (UniProt Q96RU2),-0.108 (inactive)
4,UniProt Q70EL2,0.0879 (inactive)
5,USP22 (UniProt Q9UPT9),0.136 (inactive)
6,OTUD6B (UniProt Q8N6M0),0.0363 (inactive)
7,EIF3F (UniProt O00303),-0.0176 (inactive)
8,USP36 (UniProt Q9P275),0.158 (inactive)
9,USP16 (UniProt Q9Y5T5),-0.00515 (inactive)
10,UCHL5 (UniProt Q9Y5K5),0.0503 (inactive)
11,OTUD7B (UniProt Q6GQQ9),-3.62 (active)
12,USP14 (UniProt P54578),-0.186 (inactive)
13,USP7 (UniProt Q93009),0.0569 (inactive)
14,USP34 (UniProt Q70CQ2),-0.0836 (inactive)
15,OTUB1 (UniProt Q96FW1),0.00122 (inactive)
16,USP9X (UniProt Q93008),0.0883 (inactive)
17,COPS5 (UniProt Q92905),-0.0481 (inactive)
18,USP10 (UniProt Q14694),-0.0829 (inactive)
19,USP46 (UniProt P62068),-0.017 (inactive)
20,YOD1 (UniProt Q5VVQ6),0.161 (inactive)
21,BAP1 (UniProt Q92560),-0.619 (inactive)
22,UniProt P51784,0.214 (inactive)
23,USP25 (UniProt Q9UHP3),-0.0574 (inactive)
24,UniProt Q9UGI0,-0.265 (inactive)

# Same assay, conditions: compound concentration: 200uM; treatment time: 3 h
row,Target,log2 ratio of Biotin-Ahx-Ub-VS probe labelling
1,USP54 (UniProt Q70EL1),0.0947 (inactive)
2,UniProt Q5T2D3,-0.156 (inactive)
3,USP28 (UniProt Q96RU2),-0.622 (inactive)
4,UniProt Q70EL2,0.0524 (inactive)
5,USP22 (UniProt Q9UPT9),-0.123 (inactive)
6,OTUD6B (UniProt Q8N6M0),-0.296 (inactive)
7,EIF3F (UniProt O00303),0.00311 (inactive)
8,USP36 (UniProt Q9P275),0.1 (inactive)
9,USP16 (UniProt Q9Y5T5),-0.114 (inactive)
10,UCHL5 (UniProt Q9Y5K5),-0.365 (inactive)
11,OTUD7B (UniProt Q6GQQ9),-5.08 (active)
12,USP14 (UniProt P54578),-0.179 (inactive)
13,USP7 (UniProt Q93009),-0.25 (inactive)
14,USP34 (UniProt Q70CQ2),-0.557 (inactive)
15,OTUB1 (UniProt Q96FW1),-0.246 (inactive)
16,USP9X (UniProt Q93008),-0.151 (inactive)
17,COPS5 (UniProt Q92905),0.169 (inactive)
18,USP10 (UniProt Q14694),0.0327 (inactive)
19,USP46 (UniProt P62068),-0.304 (inactive)
20,YOD1 (UniProt Q5VVQ6),-0.174 (inactive)
21,BAP1 (UniProt Q92560),-2.44 (active)
22,UniProt P51784,-0.104 (inactive)
23,USP25 (UniProt Q9UHP3),-0.126 (inactive)
24,UniProt Q9UGI0,-0.226 (inactive)
